{"source": "PubChem BioAssay (NCATS)", "note": "The source made the active and inactive calls. Calls follow the shape of the dose curve; as a rule, active = well fitted curve in the direction sought with a large enough effect; inconclusive = small, poorly fitted or top-dose-only effect, or another doubt; inactive = no such curve, though single readings can be large or run the other way.", "data": [{"molecular_target": "Alpha-galactosidase (Coffea arabica) (UniProt Q42656)", "sequence (Q42656 whole entry, looked up)": "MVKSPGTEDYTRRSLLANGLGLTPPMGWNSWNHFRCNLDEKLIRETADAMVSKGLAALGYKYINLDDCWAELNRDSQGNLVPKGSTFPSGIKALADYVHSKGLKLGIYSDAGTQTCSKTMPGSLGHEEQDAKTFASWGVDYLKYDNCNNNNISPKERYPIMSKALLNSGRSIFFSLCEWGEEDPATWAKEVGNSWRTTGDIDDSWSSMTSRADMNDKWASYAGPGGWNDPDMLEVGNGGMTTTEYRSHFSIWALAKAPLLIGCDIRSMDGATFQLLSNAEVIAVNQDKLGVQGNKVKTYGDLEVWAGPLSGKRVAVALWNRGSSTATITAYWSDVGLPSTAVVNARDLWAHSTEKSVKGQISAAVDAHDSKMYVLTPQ", "assay": "Counterscreen for Glucocerebrosidase Inhibitors: qHTS Assay for Coffee Bean alpha-Galactosidase at pH 4.5 (AID 957)", "details": "purified coffee bean alpha-galactosidase, fluorogenic substrate; series mostly up to 76.9 µM", "how_it_was_run": "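Fluorogenic read-out: 4-methylumbelliferone at Ex 365/Em 440 nm after NaOH/glycine stop (pH 10). Enzyme 2 nM, 4-MU-alpha-galactoside 80 uM, citrate buffer pH 4.5, 20 min RT; normalized to no-enzyme and enzyme controls.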", "values": [{"compound": "CCN1CCC[C@H]1CNC(=O)c1cc(S(N)(=O)=O)ccc1OC", "outcome": "inactive"}, {"compound": "Nc1cc(=O)[nH]c(N)n1", "outcome": "inactive"}, {"compound": "CNCCCC12CCC(c3ccccc31)c1ccccc12", "outcome": "inactive"}, {"compound": "C[N+](C)(C)CCOC(N)=O", "outcome": "inactive"}, {"compound": "NCCCCCC(=O)O", "outcome": "inactive"}, {"compound": "CC(C)(C)NC[C@H](O)COc1nsnc1N1CCOCC1", "outcome": "inactive"}, {"compound": "CN1CCN(CC(=O)N2c3ccccc3C(=O)Nc3cccnc32)CC1", "outcome": "inactive"}, {"compound": "CCn1nc(C(=O)O)c(=O)c2cc3c(cc21)OCO3", "outcome": "inactive"}, {"compound": "O=C(O)CN(CCN(CC(=O)O)CC(=O)O)CCN(CC(=O)O)CC(=O)O", "outcome": "inactive"}, {"compound": "CN(C)C(=O)Oc1ccc[n+](C)c1", "outcome": "inactive"}, {"compound": "CC(C)Cc1ccc(C(C)C(=O)O)cc1", "note": "(centres undefined)", "outcome": "inactive"}, {"compound": "CNCCC=C1c2ccccc2CCc2ccccc21", "outcome": "inactive"}, {"compound": "Nc1ccc(S(=O)(=O)Nc2ccnn2-c2ccccc2)cc1", "outcome": "inactive"}, {"compound": "NCCCNCCSP(=O)(O)O", "outcome": "inactive"}, {"compound": "Cc1nc2ccccn2c(=O)c1CCN1CCC(C(=O)c2ccc(F)cc2)CC1", "outcome": "inactive"}, {"compound": "N[C@@H](COP(=O)(O)O)C(=O)O", "outcome": "inactive"}, {"compound": "C[C@H](CS)C(=O)N1CCC[C@H]1C(=O)O", "outcome": "inactive"}, {"compound": "Cc1nc2c([nH]1)c(=O)n(C)c(=O)n2Cc1ccco1", "outcome": "inactive"}, {"compound": "CC(C)NNC(=O)c1ccncc1", "outcome": "inactive"}, {"compound": "CCOC(=O)c1cnc2c(cnn2CC)c1NN=C(C)C", "outcome": "inactive"}, {"compound": "Cc1scc2c1N(C(=O)CN1CCN(C)CC1)c1ccccc1NC2=O", "outcome": "inactive"}, {"compound": "COc1cc(NS(C)(=O)=O)ccc1Nc1c2ccccc2nc2ccccc12", "outcome": "inactive"}, {"compound": "COc1ccc2[nH]cc(CCNC(C)=O)c2c1", "outcome": "inactive"}, {"compound": "NC(N)=NC(=O)Cc1c(Cl)cccc1Cl", "outcome": "inactive"}, {"compound": "O=c1c(-c2ccc(O)cc2)coc2cc(O)cc(O)c12", "outcome": "inactive"}, {"compound": "O=c1[nH]c(=O)n([C@H]2C[C@H](O)[C@@H](CO)O2)cc1Br", "outcome": "inactive"}, {"compound": "Cc1ccc(Cl)c(Nc2ccccc2C(=O)O)c1Cl", "outcome": "inactive"}, {"compound": "CN1[C@@H]2CC[C@H]1CC(OC(c1ccccc1)c1ccccc1)C2", "note": "(some centres undefined)", "outcome": "inactive"}, {"compound": "COc1cc(-c2ccc(=O)[nH]n2)ccc1OC(F)F", "outcome": "inactive"}, {"compound": "CN1CCC[C@@H]1c1cccnc1", "outcome": "inactive"}, {"compound": "CC(=O)Oc1cc(C(C)C)c(OCCN(C)C)cc1C", "outcome": "inactive"}, {"compound": "CC[N+](CC)(CC)CCOc1cccc(OCC[N+](CC)(CC)CC)c1OCC[N+](CC)(CC)CC", "outcome": "inactive"}, {"compound": "CCN(CC)CCOC(=O)c1ccc(N)cc1", "outcome": "inactive"}, {"compound": "NCCS(=O)(=O)O", "outcome": "inactive"}]}]}
